Inconclusive results are not listed. Activity calls are given as the source filed them. Unless noted, calls follow the shape of the dose curve; as a rule, active = well fitted curve in the direction sought with a large enough effect in the repeat runs; inconclusive = weak or mixed curves; inactive = no such curve, though single readings can be large; an effect the other way counts as inactive or inconclusive.
Columns and labels:
[1] = A CellTox Green Cytotoxicity Assay to monitor cytotoxicity in HepG2 cells - 24 hour (AID 1224878); also: nearly all actives have a fitted effect of over 45% in size
Procedure, shortened: (§1)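 Fluorescent DNA-binding dye, 600 HepG2 cells/well, 5 h preincubation then compound in DMSO; same plates read at 0–40 h, 37 C.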

[2] = A CellTox Green Cytotoxicity Assay to monitor cytotoxicity in HepG2 cells - 40 hour (AID 1224879); also: nearly all actives have a fitted effect of over 40% in size
Procedure, shortened: as §1

[3] = qHTS RealTime-Glo MT Cell Viability Assay in HEK293 cells - 0 hour (AID 1224880); also: top concentration of the series differs between compounds; nearly all actives have a fitted effect of over 45% in size
Procedure, shortened: (§2)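 Measured as luminescence from the same continuously cultured HEK293 wells at successive time points (0, 8, 16, 24, 32, 40 h) after compound addition. Reagent present from seeding; dosing at 5 h; incubation 37 C.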

[4] = A CellTox Green Cytotoxicity Assay to monitor cytotoxicity in HEK293 cells - 32 hour (AID 1224881); also: nearly all actives have a fitted effect of over 40% in size
Procedure, shortened: (§3)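 Homogeneous no-lysis format: HEK293 cell suspension mixed with CellTox Green reagent, seeded, incubated 5 h at 37 C/5% CO2, then dosed by pintool with compound in DMSO.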

[5] = A CellTox Green Cytotoxicity Assay to monitor cytotoxicity in HepG2 cells - 0 hour (AID 1224882); also: nearly all actives have a fitted effect of over 35% in size
Procedure, shortened: as §1

[6] = A CellTox Green Cytotoxicity Assay to monitor cytotoxicity in HepG2 cells - 32 hour (AID 1224883); also: nearly all actives have a fitted effect of over 50% in size
Procedure, shortened: as §1

[7] = A CellTox Green Cytotoxicity Assay to monitor cytotoxicity in HEK293 cells - 8 hour (AID 1224884); also: nearly all actives have a fitted effect of over 35% in size
Procedure, shortened: as §3

[8] = qHTS RealTime-Glo MT Cell Viability Assay in HepG2 cells - 16 hour (AID 1224885); also: nearly all actives have a fitted effect of over 50% in size
Procedure, shortened: (§4)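 HepG2 suspension premixed with RealTime-Glo reagents is plated at 600 cells per well and left 5 h at 37 C/5% CO2. Compounds in DMSO then go in, and bioluminescence reflecting viable cell number is recorded over 40 h.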

[9] = qHTS RealTime-Glo MT Cell Viability Assay in HEK293 cells - 24 hour (AID 1224886); also: top concentration of the series differs between compounds; nearly all actives have a fitted effect of over 50% in size
Procedure, shortened: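 Reads taken at 0, 8, 16, 24, 32 and 40 h from the same wells. HEK293 cells (600/well) carried RealTime-Glo reagents from seeding, with compound added after a 5 h settle at 37 C.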

[10] = qHTS RealTime-Glo MT Cell Viability Assay in HEK293 cells - 8 hour (AID 1224887); also: top concentration of the series differs between compounds; nearly all actives have a fitted effect of over 50% in size
Procedure, shortened: as §2

[11] = A CellTox Green Cytotoxicity Assay to monitor cytotoxicity in HEK293 cells - 16 hour (AID 1224888); also: nearly all actives have a fitted effect of over 35% in size
Procedure, shortened: as §3

[12] = qHTS RealTime-Glo MT Cell Viability Assay in HepG2 cells - 0 hour (AID 1224889); also: nearly all actives have a fitted effect of over 50% in size
Procedure, shortened: as §4

[13] = A CellTox Green Cytotoxicity Assay to monitor cytotoxicity in HepG2 cells - 8 hour (AID 1224890); also: nearly all actives have a fitted effect of over 45% in size
Procedure, shortened: as §1

[14] = qHTS assay to identify small molecule antagonists of the estrogen receptor alpha (ER-alpha) signaling pathway using the BG1 cell line in the presence of 0.1 nM 17-beta-estradiol - cell viability counter screen (AID 1259241); also: nearly all actives have a fitted effect of over 40% in size
Procedure, shortened: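 Viability in VM7Luc4E2 cells after 22 hr compound exposure under 0.1 nM 17beta-estradiol stimulation, by CellTiter-Fluor.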

[15] = qHTS assay to identify small molecule antagonists of the androgen receptor (AR) signaling pathway using the MDA cell line in the presence of 0.5 nM R1881 - cell viability counter screen (AID 1259242); also: nearly all actives have a fitted effect of over 45% in size
Procedure, shortened: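 Human breast carcinoma MDA-kb2 cells, cultured without CO2, receive compounds alongside 0.5 nM (final) R1881 agonist. After 16 hr at 37C, viability is taken as live-cell protease signal.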

[16] = qHTS assay to identify small molecule HDAC inhibitors (AID 1259364)
Procedure, shortened: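 After a 2 hr compound incubation (37C, 5% CO2), HCT-116 cells seeded at 1,500/well the day before received HDAC-Glo reagent; signal read as luminescence after 30 min at room temperature.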

[17] = qHTS assay to identify small molecule HDAC inhibitors - cell viability counter screen (AID 1259365)
Procedure, shortened: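 Cytotoxicity was gauged in wild-type HCT-116 cells after a brief 2hr treatment with DMSO-dissolved compounds at 37C and 5% CO2, using CellTiter-Glo luminescence developed for 30min at room temperature.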

[18] = biological target: Estrogen receptor (Homo sapiens) (UniProt P03372); test: qHTS assay to identify small molecule antagonists of the estrogen receptor alpha (ER-alpha) signaling pathway using the BG1 cell line in the presence of 0.1 nM 17-beta-estradiol (AID 1259244); also: nearly all actives have a fitted effect of over 50% in size
Procedure, shortened: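 Seeding of stripped-serum-adapted VM7Luc4E2 cells, 24 h attachment, compound transfer, then 0.1 nM final 17beta-estradiol; after 22 h incubation, ONE-Glo reagent and luminescence reading.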

[19] = biological target: Androgen receptor (Homo sapiens) (UniProt P10275); test: qHTS assay to identify small molecule antagonists of the androgen receptor (AR) signaling pathway using the MDA cell line in the presence of 0.5 nM R1881 (AID 1259243); also: nearly all actives have a fitted effect of over 50% in size
Procedure, shortened: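 Cells: MDA-kb2 (MMTV-luc). Stimulus: 0.5 nM R1881. Time: 16 hr, 37C, no CO2. Detection: ONE-Glo luminescence after 30 min at RT.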

[20] = qHTS assay to identify small molecule phospholipidosis (PLD) inducers (AID 1259344; active = well fitted curve in the direction sought with a large enough effect; an effect the other way counts as inactive or inconclusive)
Procedure, shortened: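 Accumulated phospholipid, stained red by LipidTOX during 24 h compound treatment of HepG2 cells at 37 C, is quantified from images as pit number and intensity, normalised per cell using Hoechst-stained nuclei.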
% is scaled to controls: 0 for no effect and ±100 for the full control effect.

Estrogen receptor (Homo sapiens), sequence (P03372 whole entry, looked up): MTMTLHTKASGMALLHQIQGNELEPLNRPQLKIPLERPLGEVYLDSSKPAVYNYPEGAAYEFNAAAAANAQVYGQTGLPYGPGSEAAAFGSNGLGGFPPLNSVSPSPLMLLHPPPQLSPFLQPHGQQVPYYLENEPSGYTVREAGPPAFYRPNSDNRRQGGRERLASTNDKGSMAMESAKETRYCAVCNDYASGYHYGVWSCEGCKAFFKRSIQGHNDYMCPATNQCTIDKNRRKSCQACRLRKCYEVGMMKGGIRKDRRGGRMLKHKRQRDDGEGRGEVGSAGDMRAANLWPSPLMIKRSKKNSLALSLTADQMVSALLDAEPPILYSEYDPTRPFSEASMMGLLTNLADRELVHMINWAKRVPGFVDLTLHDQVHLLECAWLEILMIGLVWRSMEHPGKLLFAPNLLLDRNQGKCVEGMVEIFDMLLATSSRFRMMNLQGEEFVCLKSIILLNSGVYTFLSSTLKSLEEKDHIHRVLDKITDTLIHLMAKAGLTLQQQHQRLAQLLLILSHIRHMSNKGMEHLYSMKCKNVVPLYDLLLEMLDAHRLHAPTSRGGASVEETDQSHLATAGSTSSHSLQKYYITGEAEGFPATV
Androgen receptor (Homo sapiens), sequence (P10275 whole entry, looked up): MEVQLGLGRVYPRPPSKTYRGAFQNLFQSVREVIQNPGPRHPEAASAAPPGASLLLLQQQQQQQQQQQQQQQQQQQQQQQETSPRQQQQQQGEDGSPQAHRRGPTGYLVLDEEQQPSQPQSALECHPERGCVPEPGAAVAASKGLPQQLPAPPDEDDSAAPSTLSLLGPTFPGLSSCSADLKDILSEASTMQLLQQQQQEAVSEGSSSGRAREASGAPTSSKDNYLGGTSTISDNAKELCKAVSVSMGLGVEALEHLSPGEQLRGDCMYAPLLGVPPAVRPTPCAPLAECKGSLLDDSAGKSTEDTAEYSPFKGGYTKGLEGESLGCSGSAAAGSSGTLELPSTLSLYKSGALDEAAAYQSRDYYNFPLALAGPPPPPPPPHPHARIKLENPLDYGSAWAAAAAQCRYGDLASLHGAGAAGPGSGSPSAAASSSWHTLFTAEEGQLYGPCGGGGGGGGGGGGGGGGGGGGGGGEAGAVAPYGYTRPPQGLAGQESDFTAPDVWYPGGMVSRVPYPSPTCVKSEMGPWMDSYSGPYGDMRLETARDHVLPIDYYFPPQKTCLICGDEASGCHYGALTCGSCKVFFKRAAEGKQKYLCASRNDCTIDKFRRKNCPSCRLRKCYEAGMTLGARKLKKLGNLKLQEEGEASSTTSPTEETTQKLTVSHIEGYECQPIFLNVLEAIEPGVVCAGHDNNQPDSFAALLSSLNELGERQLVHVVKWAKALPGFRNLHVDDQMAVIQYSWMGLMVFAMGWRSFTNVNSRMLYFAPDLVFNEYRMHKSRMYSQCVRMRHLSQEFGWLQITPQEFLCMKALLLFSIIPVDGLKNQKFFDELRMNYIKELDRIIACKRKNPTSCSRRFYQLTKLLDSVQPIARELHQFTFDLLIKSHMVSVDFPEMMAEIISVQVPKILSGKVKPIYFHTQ

C=CC(=O)OCCOCCOCC
inactive: Potency [1] | Potency [2] | Potency [3] | Potency [4] | Potency [5] | Potency [6] | Potency [7] | outcome [8] | outcome [9] | outcome [10] | Potency [11] | Potency [12] | Potency [13] | outcome [14] | outcome [15] | Potency [16] | outcome [17]

O=c1[nH]c(=O)c2cn[nH]c2[nH]1
inactive: Potency [1] | Potency [2] | Potency [3] | Potency [4] | Potency [5] | Potency [6] | Potency [7] | outcome [8] | outcome [9] | outcome [10] | Potency [11] | Potency [12] | outcome [14] | outcome [15] | Potency [16]

COc1ccccc1N1CCN(CC(O)COc2cc(OC)c(OC)c(OC)c2)CC1 (configuration not stated)
inactive: Potency [1] | Potency [2] | Potency [3] | Potency [4] | Potency [5] | Potency [6] | Potency [7] | outcome [8] | outcome [9] | outcome [10] | Potency [11] | Potency [12] | outcome [14] | outcome [15] | outcome [18] | Potency [16] | outcome [17]

C[Si](C)(C)O[Si](O)(O)O
inactive: Potency [1] | Potency [2] | Potency [3] | Potency [4] | Potency [5] | Potency [6] | Potency [7] | outcome [8] | outcome [10] | Potency [11] | Potency [12] | Potency [13] | outcome [14] | outcome [15]

COC(=O)c1ccc(NC(C)=O)cc1OC
inactive: Potency [1] | Potency [2] | Potency [3] | Potency [4] | Potency [5] | Potency [6] | Potency [7] | outcome [8] | outcome [9] | outcome [10] | Potency [11] | Potency [12] | outcome [14] | outcome [15] | Potency [19] | outcome [18] | Potency [16] | outcome [17]

CCOC(=O)CN1CCCC1=O
inactive: Potency [1] | Potency [2] | Potency [3] | Potency [4] | Potency [5] | Potency [6] | Potency [7] | outcome [8] | outcome [9] | outcome [10] | Potency [11] | Potency [12] | outcome [14] | outcome [15] | outcome [18] | Potency [16] | outcome [17]

CCOc1ccccc1OCCN[C@H](C)Cc1ccc(OC)c(S(N)(=O)=O)c1
inactive: Potency [1] | Potency [2] | Potency [3] | Potency [4] | Potency [5] | Potency [6] | Potency [7] | outcome [8] | outcome [9] | outcome [10] | Potency [11] | Potency [12] | outcome [14] | outcome [15] | Potency [20]

CC(C)(C)c1ccc(C(=O)CCCCl)cc1
inactive: Potency [1] | Potency [2] | Potency [3] | Potency [4] | Potency [5] | Potency [6] | Potency [7] | outcome [8] | outcome [9] | outcome [10] | Potency [11] | Potency [12] | outcome [14] | outcome [15] | outcome [18] | outcome [17]

CCOC(=O)CC
inactive: Potency [1] | Potency [2] | Potency [3] | Potency [4] | Potency [5] | Potency [6] | Potency [7] | outcome [8] | outcome [9] | outcome [10] | Potency [11] | Potency [12] | outcome [14] | outcome [15] | outcome [18] | outcome [17]

C/C=C/C(=O)CCCC
inactive: Potency [1] | Potency [2] | Potency [3] | Potency [4] | Potency [5] | Potency [6] | Potency [7] | outcome [8] | outcome [9] | outcome [10] | Potency [11] | Potency [12] | outcome [14] | outcome [15] | Potency [16] | outcome [17]

c1cc2ccc3ccc4ccc5cccc6c(c1)c2c3c4c56
inactive: cytotoxicity [1] -19.8% [at 2.72 µM] | cytotoxicity increase [2] -16.7% [at 2.72 µM] | activity change, negative = cytotoxicity [3] -3.02% [at 2.72 µM] | cytotoxicity increase [4] -14.8% [at 2.72 µM] | cytotoxicity [5] -21.2% [at 2.72 µM] | cytotoxicity increase [6] -14.8% [at 2.72 µM] | cytotoxicity increase [7] -10.4% [at 2.72 µM] | activity change, negative = cytotoxic [8] 0.567% [at 2.72 µM] | activity change, negative = cytotoxicity [9] 0.461% [at 2.72 µM] | activity change, negative = cytotoxicity [10] -6.75% [at 2.72 µM] | activity change [11] -11.1% [at 2.72 µM, active compounds read high] | activity change, negative = cytotoxicity [12] 3.24% [at 2.72 µM] | cytotoxicity increase [13] -16.5% [at 2.72 µM] | activity change, negative = cytotoxicity [14] 10.7% [at 3.27 µM] | viability change, negative = cytotoxic [15] 1.62% [at 3.26 µM] | activity change, negative = inhibition [16] -0.743% [at 3.27 µM] | activity change, negative = cytotoxicity [17] 2.08% [at 3.27 µM]

CCCCCCCCCCCCCCBr
inactive: Potency [1] | Potency [2] | Potency [3] | Potency [4] | Potency [5] | Potency [6] | Potency [7] | outcome [9] | outcome [10] | Potency [11] | Potency [12] | Potency [13] | outcome [14] | outcome [15] | outcome [18] | Potency [16] | outcome [17]

CC(=O)Nc1ccc(S(=O)(=O)Nc2cc(C)on2)cc1
inactive: Potency [1] | Potency [2] | Potency [3] | Potency [4] | Potency [5] | Potency [6] | Potency [7] | outcome [9] | outcome [10] | Potency [11] | Potency [12] | Potency [13] | outcome [14] | outcome [15] | PLD induction [20] 3.97% [at 7.66 µM] | Potency [16] | outcome [17]

Source: PubChem BioAssay (Tox21)
